# Laboratory results: PubChem BioAssay (NCI)
# Compounds without any hit were thinned out: in the full panel of roughly 83,000, 20% have a hit.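 Testing used 96-well plates and a 48-hour single-concentration exposure. Example: -40 means 40% of the starting cells died.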 A number with no mark means an inactive call. The source made the active and inactive calls. How the source made its calls: active means growth percent below 10; inactive means the rest.
# Tests used:
# Assay in all cases: NCI-60 one-dose screen, 48 h (100 = growth as untreated, 0 = no growth, -100 = all killed)
# Conditions in all cases: 10 µM unless noted
# NCI-H23 lung = tested on: NCI-H23 lung
# NCI-H226 lung = tested on: NCI-H226 lung
# NCI-H322M lung = tested on: NCI-H322M lung
# HOP-62 NSCLC = tested on: HOP-62 NSCLC
# NCI-H460 lung = tested on: NCI-H460 lung
# HOP-92 NSCLC = tested on: HOP-92 NSCLC
# NCI-H522 lung = tested on: NCI-H522 lung
# A549/ATCC NSCLC = tested on: A549/ATCC NSCLC
# 786-0 renal = tested on: 786-0 renal
# COLO 205 colon = tested on: COLO 205 colon
# DU-145 prostate = tested on: DU-145 prostate
# K-562 leukemia = tested on: K-562 leukemia
# MALME-3M melanoma = tested on: MALME-3M melanoma
# MDA-MB-231 breast = tested on: MDA-MB-231 breast
# RXF 393 renal = tested on: RXF 393 renal
# SF-268 CNS = tested on: SF-268 CNS
# SF-295 CNS = tested on: SF-295 CNS
# SF-539 CNS = tested on: SF-539 CNS
# UACC-257 melanoma = tested on: UACC-257 melanoma
# M14 melanoma = tested on: M14 melanoma
SMILES,growth (NCI-H23 lung),growth (NCI-H226 lung),growth (NCI-H322M lung),growth (HOP-62 NSCLC),growth (NCI-H460 lung),growth (HOP-92 NSCLC),growth (NCI-H522 lung),growth (A549/ATCC NSCLC),growth (786-0 renal),growth (COLO 205 colon),growth (DU-145 prostate),growth (K-562 leukemia),growth (MALME-3M melanoma),growth (MDA-MB-231 breast),growth (RXF 393 renal),growth (SF-268 CNS),growth (SF-295 CNS),growth (SF-539 CNS),growth (UACC-257 melanoma),growth (M14 melanoma)
CCCOc1cc2ccccc2cc1C(=O)Nc1nc(N)c2c(ccc3nccc32)[nH]1,-55.1% (active),-56.6% (active),-35.1% (active),-68.8% (active),-75.8% (active),-71.2% (active),-59.6% (active),-70.3% (active),-71.9% (active),-78.3% (active),-65.8% (active),-28.9% (active),-76.1% (active),-67.1% (active),-77.1% (active),-68.6% (active),-76.6% (active),-77.7% (active),-77.6% (active),-69.8% (active)
Nc1nc2ccc3[nH]ncc3c2c2c1CCCC2,-19% (active),6.29% (active),2.32% (active),2.81% (active),2.07% (active),-12.6% (active),-1.98% (active),8.61% (active),6.18% (active),-19% (active),6.94% (active),9.77% (active),23%,4% (active),-51.1% (active),-9.66% (active),17.1%,-32.9% (active),15.6%,1.67% (active)
OCC(O)c1nc2ccc3[nH]ncc3c2c2c1CCCC2 (stereo not given),2.08% (active),-4.5% (active),8.59% (active),10.6%,5.14% (active),-10.3% (active),13.3%,6.34% (active),4.15% (active),1.61% (active),11.7%,37.2%,19%,1.65% (active),-58.4% (active),-3.77% (active),9.19% (active),-39.1% (active),10.2%,5.99% (active)
CCCCN(CCCC)CCCn1c(-c2ccccc2)ccc1-c1ccccc1,52.9%,53.6%,86.7%,87.9%,67.7%,44.7%,58.3%,76%,72.7%,61.3%,68.3%,52.2%,86.2%,22.9%,82.8%,73.7%,60%,67.4%,90.1%,77.6%
O=C(CCN1C(=O)/C(=C/c2ccc(Cl)cc2)SC1=S)NCCCN1CCOCC1,101%,98.2%,104%,101%,102%,102%,88.9%,102%,107%,108%,106%,97.8%,100%,100%,109%,95.7%,95.2%,93.7%,102%,103%
O=C(COc1ccc(-c2nc3cc(Cl)c(Cl)cc3[nH]2)cc1)N=Nc1c(O)[nH]c2ccccc12,31.8%,-30.2% (active),4.51% (active),50.1%,-69.6% (active),-33.3% (active),13.6%,29%,-44.8% (active),12.6%,-20.7% (active),10.8%,-68.9% (active),-50.2% (active),-5.96% (active),-64.5% (active),5.99% (active),41.4%,54.4%,-22.1% (active)
Cc1ccc(/C=C2\SC(=S)N(CC(=O)NCCCN3CCOCC3)C2=O)cc1,99.6%,91%,104%,103%,103%,91.5%,90.5%,102%,104%,111%,104%,89.6%,95.1%,91.9%,101%,96.5%,91.1%,93.7%,101%,102%
COc1cc(/C=C/c2cc(/C=C/c3ccc(O)c(OC)c3)n(-c3c(C)cccc3C)c(=O)n2)ccc1O,2.99% (active),4.63% (active),15.9%,-2.09% (active),7.91% (active),-3.15% (active),-10.2% (active),2.96% (active),12.6%,-40.9% (active),12.7%,5.52% (active),-14% (active),23.1%,-32.1% (active),8.69% (active),8.43% (active),-23.5% (active),-6.5% (active),8.07% (active)
